Only some compounds are listed: those with a hit (about 8.7% of all), similar ones and a draw of the others.
12-LOX inh: blocks human arachidonate 12S-lipoxygenase; purified 12hLO, xylenol orange hydroperoxide absorbance; Potency, µM (top dose mostly 108 µM), without a hit: at the highest dose activity change, negative = inhibition, most hits filed as inhibitors; P18054; AID 1671190; actives 1.1% (n = 580,000); note: % is set by controls: 0 for no effect and ±100 for the full control effect
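Purified human 12hLO at 150 nM in 25 mM Hepes, 0.01% Triton X-100, pH 7.0, preincubated 15 min at room temperature with compound. Reaction started with 40 uM arachidonic acid, 30 min at room temperature. Hydroperoxide measured by Fe-xylenol orange, 573/405 nm absorbance ratio.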
HP1b binding inh: blocks HP1-beta chromodomain binding to methylated histone tails. P83916. AlphaScreen HP1-beta / biotin-H3K9me3 peptide binding. Potency, µM (titrated, usually from 114 µM), for the others: at the highest dose activity change, negative = inhibition, usual class: inhibitors. actives 0.56% (n = 390,000); note: nearly all actives have a fitted effect of over 70% in size
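Compound inhibition of the preformed complex between 50 nM HP1-beta and 50 nM biotinylated H3K9me3 peptide was read by AlphaScreen. Buffer was PBS pH 7.4 with 0.01% Tween-20. Incubations ran 30 min at room temperature, with 10 ug/mL donor/acceptor beads.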
BAZ2B inh: BAZ2B (human) inhibition; actives 4.4% (n = 360,000); Potency, µM (top dose mostly 114 µM), for inactives: at the top dose activity change, negative = inhibition, usual class: inhibitors; AlphaScreen BAZ2B-H3K14Ac peptide displacement; note: % is set by controls: 0 for no effect and ±100 for the full control effect; nearly all actives have a fitted effect of over 60% in size
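AlphaScreen luminescence quantifies BAZ2B engagement of H3K14Ac peptide; the protein and biotinylated peptide are both at 50 nM final, buffer PBS pH 7.4 with 0.01% Tween-20, all steps at room temperature.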
JMJD2A Tudor: blocks the human JMJD2A Tudor domain; O75164; AlphaScreen JMJD2A-Tudor / H3K4me3 peptide binding; Potency, µM (top dose mostly 114 µM), for inactives: top-dose activity change, negative = inhibition, usual class: inhibitors; actives 4.4% (n = 390,000); note: % is set by controls: 0 for no effect and ±100 for the full control effect; nearly all actives have a fitted effect of over 50% in size
Sfp PPTase inh: blocks B. subtilis Sfp PPTase activity | Q9F4F7 | Biochemical Sfp PPTase activity, qHTS | Potency, µM, without a hit: largest response in the series, negative = inhibition, actives largely listed as inhibitors | actives 3.5% (n = 310,000) | AID 1490;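 note: the enzyme is Sfp with the accession as filed and its product quenches rhodamine fluorescence; 0% = enzyme reaction without inhibitor and -100% = no enzyme wells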
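Step 1, compound plus 15 nM Sfp-PPTase, 15 min, room temperature. Step 2, add rhodamine-CoA (5 uM) and BHQ-2-YbbR (12.5 uM). Step 3, read 525/598 nm fluorescence at 0 and 30 min.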
G9a inh: blocks human histone lysine methyltransferase G9a; Q96KQ7; G9a H3K9 monomethylation, AlphaScreen, 2 h; Potency, µM (top dose mostly 102 µM), for the others: top-dose activity, negative = inhibition, usual class: inhibitors; actives 8.8% (n = 350,000); AID 504332; note: % is set by controls: 0 for no effect and ±100 for the full control effect; nearly all actives have a fitted effect of over 75% in size
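Signal arises when biotinylated H3K9 peptide, once monomethylated, bridges streptavidin donor and antibody-captured acceptor beads. Enzyme at 20 nM was preincubated 15 min with test compounds; peptide 500 nM and SAM 20 uM then reacted for 2 h.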
* = called active by the depositor; ? = inconclusive; . = no result given; ! = repeats disagree; [ ] = another dose, or the depositor's remark. Calls come from the whole dose curve; as a rule, active = well fitted curve in the direction sought with a large enough effect; inconclusive = small, poorly fitted or top-dose-only effect, or another doubt; inactive = no such curve, though single readings can be large; an effect the other way counts as inactive or inconclusive. Potency is the fitted concentration of half-maximal effect.

SMILES | 12-LOX inh | HP1b binding inh | BAZ2B inh | JMJD2A Tudor | Sfp PPTase inh | G9a inh
COc1cccc(CNC(=O)[C@@H]2C[C@@H](O)CN2C2CCN(C(=O)c3sc(C)nc3C)CC2)c1 | 47% | . | . | . | . | .
Cc1nn(C)c2sc(C(=O)N3CCN(c4ncccn4)CC3)cc12 | -24% | . | . | . | . | .
O=C(Nc1ccc(N2CCCCC2)cc1)c1cccnc1Cl | -29% | 27% | -31% | -24% | -9% | 50µM*
CSc1nsc(NC(=O)OCc2ccc(Cl)cc2)n1 | 9% | 61% | 8% | -2% | 11% | .
CCOc1ccc(CN2CCN(S(=O)(=O)c3ccc(NC(C)=O)cc3)CC2)cc1OC | ? | ? | 50µM* | 22µM* | -21% | 6.3µM*
CCN(CC)S(=O)(=O)c1ccc(C(=O)/C=C/c2ccc(-c3ccc([N+](=O)[O-])cc3)o2)cc1 | 7% | 27% | -26% | -6% | 79µM* | ?
O=C(Nc1ccccc1)Nc1cccc2nsnc12 | 40µM* | 96% | 24% | 64% | 63µM* | 25%[12.7 µM]
Cc1ccc(NC(=O)CSCC(=O)N(C)CC(=O)Nc2cccc(F)c2)cc1 | ? | 20% | 2% | -6% | . | 45µM*
COc1ccc(-c2cc(C[C@H]3CNCC[C@H]3CC(=O)NCc3ccc(F)cc3)no2)cc1 | -12% | . | . | . | . | .
COc1ccc(C2=NC(C(F)(F)F)(C(F)(F)F)N=C(N(C)C)O2)cc1 | 9% | . | . | . | . | .
COc1ccc(N2CCN(c3oc(/C=C/c4ccccc4OC)nc3C#N)CC2)cc1 | 0% | ? | 3.2µM* | ? | . | ?
COc1ccc(OC)c(NC(=S)NCc2ccccc2OC)c1 | ? | -15% | ? | -30% | 5% | ?
O=C(NCc1ccccn1)C1CCC(=O)N1C1CCCC1 (centres undefined) | ? | 20% | . | 79µM* | . | .
Cc1nnc(N/N=C/c2ccccc2F)n1N | -4% | 38% | -15% | -3% | -7% | 11%
COc1ccc(N2C(=O)CC(Sc3nccc(C)n3)C2=O)cc1 (centres undefined) | 0% | 60% | -4% | 11% | -15% | -6%[59 µM]
C=CCNC(=S)N/N=C(\C)c1ccc(OC)cc1 | 40µM* | 6% | ? | -21% | -11% | 24%[59 µM]
Cc1cccc2nc(CSc3nnc(N)s3)cn12 | 5% | 14% | 1% | -9% | 2% | 32µM*
COC(=O)c1cc(C(=O)OC)cc(N2C(=O)CC(Sc3nc(C)cc(C)n3)C2=O)c1 (centres undefined) | -6% | 53% | -11% | -17% | -15% | ?
C/C(=N\NC(=O)c1c[nH]c2ccccc12)c1ccc(C)o1 | -23% | 39% | -8% | -18% | -5% | -6%
COc1ccc(-c2nc(CS(=O)CC(=O)NCCC3=CCCCC3)c(C)o2)cc1 (centres undefined) | 12% | 57% | -2% | -19% | ? | 79µM*
Cc1ccc2c(NC(=O)c3ccc(Br)o3)cccc2n1 | -4% | 21% | -6% | -4% | 5% | .
O=C(CN1C(=O)NC2(CCCC2)C1=O)OCc1cc(=O)n2cc(Br)ccc2n1 | -26% | ? | ? | 50µM* | 9% | ?
CN1C(=O)Cc2cc(C(=O)CSc3nnc(C4CC4)n3C3CC3)ccc21 | -6% | . | . | . | . | .
CCCc1cc(C(=O)N/N=C/c2ccc(C)o2)c2ccccc2n1 | -8%[57.4 µM] | 45% | 13%[57.1 µM] | -6% | -20% | 4%[12.7 µM]
Cc1c(Cl)cnc(NC(=O)COC(=O)/C=C/c2ccco2)c1Cl | ? | -4% | 50µM* | ? | . | 45µM*
SMILES | 12-LOX inh | HP1b binding inh | BAZ2B inh | JMJD2A Tudor | Sfp PPTase inh | G9a inh
Cc1ccc(C2C(C#N)=C3N=C(N)c4ccccc4N3C3=C2C(=O)CCC3)cc1 (centres undefined) | -25% | 6% | 50µM* | ? | -14% | ?
Cn1nc(-c2nncn2Cc2ccccc2)c2c1CCN(C(=O)c1[nH]nc3c1COc1ccccc1-3)C2 | 101% | . | . | . | . | .
CCOc1cc(C=NN2CCCCCC2)ccc1O | ? | ? | . | 50µM* | . | .
CCOC(=O)CN(C(=O)CSc1nnc(CNc2ccc(C)cc2C)o1)c1ccccc1 | -10% | -10% | 50µM* | ? | -4% | -8%[59 µM]
Cc1cc(C[C@@H]2COC[C@@H]2NC(=O)c2ccc(Oc3ccccc3)o2)on1 | 33% | . | . | . | . | .
O=C(NNC(=O)c1ccccc1Br)c1ccccc1Cl | 8% | 23% | -2% | -16% | 18% | -3%
CCN(c1ccccc1)S(=O)(=O)c1ccc(Cl)c(NC(=O)COC(=O)c2cc(O)c3ccccc3c2O)c1 | . | . | 50µM* | . | 45µM* | ?
CCOc1ccc(NC(=O)C2CSC(c3ccncc3)=N2)cc1 (centres undefined) | 10% | 27% | -5% | -7% | -11% | 50µM*
CC(C)(C)C(=O)N1CCC2(CC1)OCC(C(=O)NC1CC1)N2C(=O)c1ccc(F)cc1 (centres undefined) | 24% | . | . | . | . | .
COc1ccc(OCC(=O)N/N=C/c2cccn2-c2cccc(C(=O)O)c2)cc1 | ? | ? | 79µM* | 45µM* | . | 35µM*
CCCCC(=O)N1CCC2(CC1)SCC(=O)N2c1ccc(Cl)cc1 | 38% | . | . | . | . | .
Nc1nnc(SCC(=O)OCC(=O)c2ccccc2Br)s1 | -9% | 29% | -7% | -15% | 14% | 40µM*
CC(C)(C)c1ccc(C(=O)N2CCCC3(C2)NC(=O)N(Cc2ccccc2)C3=O)cc1 (centres undefined) | 4% | . | . | . | . | .
Cc1ccc2cc(CCl)c(Cl)nc2c1C | 4.5µM* | . | . | . | . | .
CCc1ccc(C(=O)c2cnc3ccc(OC)cc3c2N2CCOCC2)cc1 | 28µM* | . | . | . | . | .
Cc1cc(C(=O)CSC(C)c2nc3ccccc3c(=O)[nH]2)c(C)n1C (centres undefined) | ? | 11% | -37% | -25% | -26% | 50µM*
CSc1ccccc1C(=O)NCC(C)C | -2% | . | . | . | . | .
C[C@H](CO)N1C[C@H](C)[C@@H](CN(C)C(=O)c2cnccn2)Oc2cc(C#CCC3CCCC3)ccc2S1(=O)=O | 35µM* | . | . | . | . | .
O=C(Nc1ccc(-c2nc3ccccc3[nH]2)cc1)c1ccc2c(c1)OCO2 | 13% | -21% | ? | -26% | -24% | 71µM*
CCC(C(=O)OCC(=O)Nc1ccc(Cl)c(S(=O)(=O)N(C)C)c1)c1ccccc1 (centres undefined) | 18% | 31% | -30% | -27% | 7% | ?
Cc1ccccc1OCC(=O)NCc1ccc(CS(N)(=O)=O)cc1 | 11% | . | . | . | . | .
CC(Sc1nnc(N)s1)C(=O)Nc1ccc2c(c1)OCO2 (centres undefined) | 2% | 34% | 12% | -27% | . | 45µM*
Cn1c(=O)c2[nH]c(CN3CCN(Cc4ccccc4)CC3)nc2n(C)c1=O | ? | 9% | -5% | 8.9µM* | -6% | ?
Clc1cccc(C=Nc2cccc3ccccc23)c1Cl | -42% | . | . | . | . | .

Compound activity: PubChem, National Center for Advancing Translational Sciences (NCATS)
